Experimental data taken from the supplement of paper PMC9925115.

tested on: FLX1 + dox-induced PRKAR1A G325D; test: difference in log2 fold change of viability vs plate median (dox-induced PRKAR1A G325D minus uninduced); higher = compound less effective when PKA is inhibited; details: concentration: not stated (2 or 5 uM); 5 days
Protocol: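 For each plate a log2 fold change vs the plate median was derived, and the values without dox were subtracted from those with dox, averaged over three biological replicates.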

Structure (SMILES) | difference in log2 fold change of viability
Oc1cccc(-c2nc(N3CCOCC3)c3oc4ncccc4c3n2)c1 | 0.496
Nc1cc(C(F)(F)F)c(-c2cc(N3CCOCC3)nc(N3CCOCC3)n2)cn1 [Buparlisib (BKM120, NVP-BKM120)] | 0.841
CC(C)(C)c1cc(/C=C(\C#N)C(N)=S)cc(C(C)(C)C)c1O [Tyrphostin AG 879] | 0.264
C[C@H]1[C@H](C)CC[C@]2(C(=O)O)CC[C@]3(C)C(=CC[C@@H]4[C@@]5(C)C[C@@H](O)[C@H](O)[C@@](C)(CO)[C@@H]5CC[C@]43C)[C@H]12 [Asiatic Acid] | -0.0847
C=CC(=O)Nc1cc(Nc2nccc(-c3cn(C)c4ccccc34)n2)c(OC)cc1N(C)CCN(C)C [Osimertinib (AZD9291)] | -0.173
CCCNC(=O)Nc1ccc(Oc2ncnc3cc(OC)c(OC)cc23)cc1Cl | -0.22
C[C@]1(O)C[C@@H](c2nc(-c3ccc4ccc(-c5ccccc5)nc4c3)c3c(N)nccn32)C1 [Linsitinib (OSI-906)] | 0.468
CCOc1cc2ncc(C#N)c(Nc3ccc(F)c(Cl)c3)c2cc1NC(=O)/C=C/CN(C)C [Pelitinib (EKB-569)] | 0.0327
C[C@@H](N)[C@H]1CC[C@H](C(=O)Nc2ccncc2)CC1 | 0.511
COc1ccc(-c2nc(N3CCOCC3)c3sc(CN(C)c4ncc(C(=O)NO)cn4)cc3n2)cn1 | 0.159
C=CC(=O)N1CCC[C@@H](n2nc(-c3ccc(Oc4ccccc4)cc3)c3c(N)ncnc32)C1 | -2.14
CCN1CCN(Cc2ccc(C(=O)Nc3ccc(C)c(Oc4ccc5c(c4)CC(=O)N5)c3)cc2C(F)(F)F)CC1 | -0.078
CN(C[C@@H]1COCCO1)S(=O)(=O)Nc1ccc2ccc3ncc(-c4cnn(C)c4)cc3c(=O)c2c1 | -0.247
Clc1ccc(C2(c3ccc(-c4cn[nH]c4)cc3)CCNCC2)cc1 | 0.734
CNC(=O)c1cc(Oc2ccc(NC(=O)Nc3ccc(Cl)c(C(F)(F)F)c3)cc2)ccn1 [Sorafenib] | 0.0478
Cc1cn(-c2cc(NC(=O)c3ccc(C)c(Nc4nccc(-c5cccnc5)n4)c3)cc(C(F)(F)F)c2)cn1 [Nilotinib (AMN-107)] | 0.157
CN1CCN(C2CCN(C(=O)Nc3cc(Oc4ccc(NC(=O)C5(C(=O)Nc6ccc(F)cc6)CC5)c(F)c4)ccn3)CC2)CC1 [Golvatinib (E7050)] | 0.0894
O=C(c1ccc(/C=C/c2n[nH]c3ccccc23)cc1)N1CCNCC1 | -0.0816
Fc1cc(-c2cccc3ncc(-c4cnn(C5CCNCC5)c4)nc23)cc(F)c1CN1CCOCC1 | 0.246
CC(C)(C)c1nc(-c2cccc(NS(=O)(=O)c3c(F)cccc3F)c2F)c(-c2ccnc(N)n2)s1 | 0.264

Structure (SMILES) | difference in log2 fold change of viability
O=C(O)c1ccc(Nc2ncc3c(n2)-c2ccc(Cl)cc2C(c2c(F)cccc2F)=NC3)cc1 | -0.0396
Cc1cc(Nc2cc(N3CCN(C)CC3)nc(Sc3ccc(NC(=O)C4CC4)cc3)n2)n[nH]1 [Tozasertib (VX-680, MK-0457)] | -0.00164
N#Cc1c(O)c2c(-c3ccc(-c4ccccc4O)cc3)csc2[nH]c1=O | 0.134
Cc1cc(F)c(Nc2ncnc3cc(OCc4ccccc4)ccc23)cc1O | 0.0836
COc1cc2nccc(Oc3ccc(NC(=O)NC4CC4)c(Cl)c3)c2cc1C(N)=O [Lenvatinib (E7080)] | -0.0902
CNC(=O)c1ccccc1Nc1nc(Nc2ccc(N3CCOCC3)cc2OC)ncc1Cl | -1.51
Oc1c2ccccc2c2c3c(cccc13)N=N2 | 0.149
NC1(Cc2ccc(Cl)cc2)CCN(c2ncnc3[nH]ccc23)CC1 | 0.655
CCN1/C(=C/C(C)=O)Sc2ccc(OC)cc21 | -0.074
c1cncc(CN2CCC(n3ncc4c(N5CCOCC5)nc(-c5ccc6[nH]ccc6c5)nc43)CC2)c1 | -1.08
Nc1cccc(-c2cc3c(Oc4cccc(O)c4)ncnc3[nH]2)c1 | -0.478
CN1CCN(CCOc2cc(OC3CCOCC3)c3c(Nc4c(Cl)ccc5c4OCO5)ncnc3c2)CC1 [Saracatinib (AZD0530)] | -1.34
Cn1cnc2c(F)c(Nc3ccc(Br)cc3Cl)c(C(=O)NOCCO)cc21 [Selumetinib (AZD6244)] | -1.05
CNc1nc(-c2ccc3c(N)n[nH]c3c2)cc(N2C[C@@H](C(=O)NC3CCCCC3)CC[C@H]2C)n1 | 0.221
CN(C)C/C=C/C(=O)Nc1cc2c(Nc3ccc(F)c(Cl)c3)ncnc2cc1O[C@H]1CCOC1 [Afatinib (BIBW2992)] | -1.66
Cn1cc(-c2ccc3ncc(Cc4ccc5ncccc5c4)n3n2)cn1 | -0.0241
Cn1cnc(N)c2ncnc1-2 [3-Methyladenine (3-MA)] | 0.548
COc1ncc(-c2ccc3nccc(-c4ccnnc4)c3c2)cc1NS(=O)(=O)c1ccc(F)cc1F | 0.179
C[C@@H]1CN(CC(=O)Nc2ccc3c(c2)Cc2cccc(-c4cc(=O)cc(N5CCOCC5)o4)c2S3)C[C@H](C)O1 | -0.0572
Cc1ncc(-c2ccnc(Nc3ccc(S(C)(=O)=O)cc3)n2)n1C(C)C | 0.632
